In PubChem BioAssay AID1159580 (chemical genetic matrix, 2015):
Values joined by “and” are separate entries in the source; they are usually repeats but may differ in a detail not shown here. Equal values may be shown once. Among all 5,500 compounds or so, about 2,000 (36%) were called active. Inconclusive results (about 18%) are left out. Rule as the data show it: active = normalized growth mostly below about 0.91 (no sharp cut-off); inconclusive = no clear call, values can overlap the other calls; inactive = mostly above about 0.92. The list shows a part of the results.

Experiment: chemical genetic growth profiling, strain panel (AID 1159580);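 also: tested at 20 µM; growth read once vehicle control cultures reached saturation at 30 °C; 1 = growth at the plate median or of vehicle wells; lower values mean less growth of the strain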
Settings: growth OD

Measured: normalized growth

CCCCC1C(=O)N(c2ccccc2)N(c2ccccc2)C1=O
inactive: S. cerevisiae deletion strains, locus YJR075W, strain HOC1, active compounds read low 1 | S. cerevisiae deletion strains, locus YKL009W, strain mrt4, active compounds read low 0.98 | S. cerevisiae deletion strains, locus YKL068W, active compounds read low 0.963 | S. cerevisiae deletion strains, locus YKL085W, strain MDH1 (second series), active compounds read low 0.959 | S. cerevisiae deletion strains, locus YKL085W, strain MDH1, active compounds read low 0.959 | S. cerevisiae deletion strains, locus YKL160W, strain elf1, active compounds read low 1.01 | S. cerevisiae deletion strains, locus YKL190W, strain CNB1, active compounds read low 0.972 | S. cerevisiae deletion strains, locus YKR001C, strain vps1, active compounds read low 0.994 | S. cerevisiae deletion strains, locus YKR026C, strain gcn3, active compounds read low 0.988 | S. cerevisiae deletion strains, locus YKR091W, strain srl3, active compounds read low 0.986 | S. cerevisiae deletion strains, locus YLL001W, strain dnm1, active compounds read low 0.992 | S. cerevisiae deletion strains, locus YLL026W, active compounds read low 0.99 | S. cerevisiae deletion strains, locus YLL041C, strain sdh2, active compounds read low 0.985 | S. cerevisiae deletion strains, locus YLR027C, strain aat2, active compounds read low 0.987 | S. cerevisiae deletion strains, locus YLR039C, strain RIC1, active compounds read low 0.895 | S. cerevisiae deletion strains, locus YLR058C, strain SHM2, active compounds read low 0.987 | S. cerevisiae deletion strains, locus YLR102C, strain apc9, active compounds read low 0.983 | S. cerevisiae deletion strains, locus YLR113W, strain HOG1, active compounds read low 0.899 | S. cerevisiae deletion strains, locus YLR221C, strain rsa3, active compounds read low 1.02 | S. cerevisiae deletion strains, locus YLR258W, strain gsy2, active compounds read low 0.993 | S. cerevisiae deletion strains, locus YLR262C, strain YPT6 (second series), active compounds read low 0.93 | S. cerevisiae deletion strains, locus YLR262C, strain YPT6, active compounds read low 0.893 | S. cerevisiae deletion strains, locus YLR268W, strain sec22, active compounds read low 1.06 | S. cerevisiae deletion strains, locus YLR320W, strain mms22, active compounds read low 1.02 | S. cerevisiae deletion strains, locus YLR330W, strain CHS5, active compounds read low 0.984 | S. cerevisiae deletion strains, locus YLR342W, strain FKS1 (second series), active compounds read low 0.994 | S. cerevisiae deletion strains, locus YLR342W, strain FKS1, active compounds read low 0.978 | S. cerevisiae deletion strains, locus YLR357W, strain rsc2, active compounds read low 1.04 | S. cerevisiae deletion strains, locus YLR370C, strain arc18, active compounds read low 0.973 | S. cerevisiae deletion strains, locus YLR371W, strain rom2, active compounds read low 1 | S. cerevisiae deletion strains, locus YLR384C, strain iki3, active compounds read low 0.996 | S. cerevisiae deletion strains, locus YLR418C, strain cdc73, active compounds read low 0.995 | S. cerevisiae deletion strains, locus YML016C, strain PPZ1, active compounds read low 0.98 | S. cerevisiae deletion strains, locus YML032C, strain rad52, active compounds read low 1.02 | S. cerevisiae deletion strains, locus YML120C, strain ndi1, active compounds read low 0.999 | S. cerevisiae deletion strains, locus YML124C, strain tub3, active compounds read low 0.982 | S. cerevisiae deletion strains, locus YMR058W, strain fet3, active compounds read low 0.993 | S. cerevisiae deletion strains, locus YMR078C, strain ctf18, active compounds read low 0.988 | S. cerevisiae deletion strains, locus YMR125W, strain sto1, active compounds read low 0.989 | S. cerevisiae deletion strains, locus YMR129W, active compounds read low 0.986 | S. cerevisiae deletion strains, locus YMR205C, strain PFK2, active compounds read low 0.989 | S. cerevisiae deletion strains, locus YMR223W, strain ubp8, active compounds read low 0.967 | S. cerevisiae deletion strains, locus YMR231W, strain pep5, active compounds read low 0.996 | S. cerevisiae deletion strains, locus YMR263W, strain SAP30, active compounds read low 0.997 | S. cerevisiae deletion strains, locus YMR307W, strain GAS1, active compounds read low 0.971 | S. cerevisiae deletion strains, locus YNL067W, strain RPL9B, active compounds read low 1.02 | S. cerevisiae deletion strains, locus YNL071W, strain lat1, active compounds read low 0.994 | S. cerevisiae deletion strains, locus YNL128W, strain TEP1, active compounds read low 0.99 | S. cerevisiae deletion strains, locus YNL153C, strain GIM3, active compounds read low 1.04 and 1 | S. cerevisiae deletion strains, locus YNL175C, strain NOP13, active compounds read low 0.971 | S. cerevisiae deletion strains, locus YNL183C, strain NPR1, active compounds read low 0.946 | S. cerevisiae deletion strains, locus YNL197C, strain WHI3, active compounds read low 0.976 | S. cerevisiae deletion strains, locus YNL209W, strain ssb2, active compounds read low 1 | S. cerevisiae deletion strains, locus YNL224C, strain SQS1, active compounds read low 0.972 | S. cerevisiae deletion strains, locus YNL233W, strain BNI4, active compounds read low 1.04 | S. cerevisiae deletion strains, locus YNL248C, strain rpa49, active compounds read low 1.03 | S. cerevisiae deletion strains, locus YNL250W, strain rad50, active compounds read low 0.972 | S. cerevisiae deletion strains, locus YNL271C, strain bni1, active compounds read low 0.979 | S. cerevisiae deletion strains, locus YNL298W, strain CLA4, active compounds read low 0.998 | S. cerevisiae deletion strains, locus YNL307C, strain MCK1, active compounds read low 1.01 | S. cerevisiae deletion strains, locus YNL322C, strain KRE1 (second series), active compounds read low 0.982 | S. cerevisiae deletion strains, locus YNL322C, strain KRE1, active compounds read low 0.973 | S. cerevisiae deletion strains, locus YNR049C, strain mso1, active compounds read low 0.985 | S. cerevisiae deletion strains, locus YNR052C, strain pop2, active compounds read low 0.999 | S. cerevisiae deletion strains, locus YOL006C, strain TOP1, active compounds read low 1.05 | S. cerevisiae deletion strains, locus YOL012C, strain htz1 0.887 | S. cerevisiae deletion strains, locus YOL147C, strain pex11, active compounds read low 0.993 | S. cerevisiae deletion strains, locus YOR001W, strain rrp6, active compounds read low 0.99 | S. cerevisiae deletion strains, locus YOR061W, strain CKA2, active compounds read low 0.977 | S. cerevisiae deletion strains, locus YOR069W, strain VPS5, active compounds read low 0.984 | S. cerevisiae deletion strains, locus YOR070C, strain gyp1, active compounds read low 0.999 | S. cerevisiae deletion strains, locus YOR080W, strain dia2, active compounds read low 0.987 | S. cerevisiae deletion strains, locus YOR083W, strain WHI5 (second series), active compounds read low 0.994 | S. cerevisiae deletion strains, locus YOR083W, strain WHI5, active compounds read low 1.02 | S. cerevisiae deletion strains, locus YOR106W, strain vam3, active compounds read low 1.03 | S. cerevisiae deletion strains, locus YOR136W, strain idh2, active compounds read low 0.982 | S. cerevisiae deletion strains, locus YOR144C, strain elg1, active compounds read low 0.985 | S. cerevisiae deletion strains, locus YOR184W, strain ser1, active compounds read low 1 | S. cerevisiae deletion strains, locus YOR231W, strain MKK1, active compounds read low 0.933 | S. cerevisiae deletion strains, locus YOR265W, strain rbl2, active compounds read low 0.988 | S. cerevisiae deletion strains, locus YOR270C, strain vph1, active compounds read low 1.02 | S. cerevisiae deletion strains, locus YOR290C, strain snf2, active compounds read low 1.02 | S. cerevisiae deletion strains, locus YOR316C, strain cot1, active compounds read low 0.986 | S. cerevisiae deletion strains, locus YPL051W, strain arl3, active compounds read low 0.992 | S. cerevisiae deletion strains, locus YPL055C, strain LGE1, active compounds read low 1 and 0.997 | S. cerevisiae deletion strains, locus YPL078C, strain atp4, active compounds read low 1.02 | S. cerevisiae deletion strains, locus YPL106C, strain sse1, active compounds read low 1.01 | S. cerevisiae deletion strains, locus YPL240C, strain hsp82, active compounds read low 0.994 | S. cerevisiae deletion strains, locus YPL241C, strain CIN2, active compounds read low 0.981 and 1 | S. cerevisiae deletion strains, locus YPL256C, strain CLN2, active compounds read low 0.914 | S. cerevisiae deletion strains, locus YPR119W, strain clb2, active compounds read low 0.977 | S. cerevisiae deletion strains, locus YPR141C, strain kar3, active compounds read low 0.961 | S. cerevisiae deletion strains, locus YPR163C, strain tif3, active compounds read low 1 | S. cerevisiae deletion strains, locus YPR167C, strain met16, active compounds read low 0.993 | S. cerevisiae deletion strains, strain wtn01, active compounds read low 1.02 | S. cerevisiae strains, strain wild type, active compounds read low 0.984
